The campaign covered roughly 370,000 compounds. About 3,300 (0.89%) were called active.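 The calls were made as follows: active = activation above the mean of all tested compounds plus 3 SD, computed per campaign excluding outliers beyond control limits (cut at about 13% in these data); inactive = the rest.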 Only a selection was taken, and actives are over-represented in it overall.

Kallikrein-7 (Homo sapiens), sequence (P49862 whole entry, looked up): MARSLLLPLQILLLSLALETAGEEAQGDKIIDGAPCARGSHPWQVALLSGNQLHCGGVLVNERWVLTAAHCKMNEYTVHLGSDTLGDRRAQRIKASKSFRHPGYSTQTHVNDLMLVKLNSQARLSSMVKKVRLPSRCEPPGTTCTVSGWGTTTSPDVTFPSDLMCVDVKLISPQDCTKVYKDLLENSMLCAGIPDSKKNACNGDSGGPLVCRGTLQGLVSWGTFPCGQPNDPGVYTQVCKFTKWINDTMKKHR

The assay addresses Kallikrein-7 (Homo sapiens) (UniProt P49862). Description: proKLK7 zymogen activators, primary screen, biochemical, fluorescence intensity (AID 652039). The note with it: purified proKLK7, EDANS-DABCYL substrate fluorescence; at 7 µM; hits give high values; 100% is mature enzyme control, 0% vehicle.
Consider `COc1ccc(CNC(=O)COC(=O)C2=Cc3ccccc3OC2)cc1`, for which the activation was 31.2% (active).

For the compound `Cc1ccccc1CN1CCCCC(NC(=O)Nc2ccccc2F)C1=O` (stereo unspecified), the activation is 0.62% (inactive).

In the case of `CCC(C)[C@@H](C(=O)OC)N(CCc1cn(Cc2ccccc2)nn1)S(=O)(=O)c1ccccc1Br` (stereo partly specified), the activation is 0.31% (inactive).

As to `CCN1CCCC1CNC(=O)c1ccc2c(c1)NC(=O)/C(=C\c1ccccc1F)S2` (stereo unspecified), the activation was 0.44% (inactive).

Take `CCOCc1nnc(NC(=O)CCS(=O)(=O)Cc2ccccc2)s1`: the activation was 0.26% (inactive).

Regarding `O=C(CSc1nnc(-c2ccccn2)n1-c1ccc(Cl)cc1)Nc1ccccc1-c1ccccc1`, the activation is 0.1% (inactive).

In the case of `CCOC(=O)[C@]12CCCC=C1N(Cc1ccc(OC)cc1)C(=O)[C@@H]2CC(=O)N1CCOCC1`, the activation is -0.23% (inactive).

As for `Nn1c(SCC(=O)Nc2cccc3ccccc23)nnc1-c1cc(-c2ccc(F)cc2)n[nH]1`, the activation was 0.42% (inactive).

`C/C=C(/C)C(=O)OC1Cc2c(ccc3ccc(=O)oc23)OC1(C)C` (stereo unspecified): the activation was 0.3% (inactive).

Take `CCS(=O)(=O)Nc1cc(C(=O)OC)ccc1C(=O)OC`: the activation is 21.6% (active).

On to `COC(=O)Cc1cc(=O)oc2c(C)c(O)ccc12`, for which the activation is 66% (active).

As for `CN(C)C(=O)c1nc2ccc(Cl)cn2c1CN1CCN(c2ncccn2)CC1`, the activation is -1.33% (inactive).

As to `Cc1ccccc1CS(=O)(=O)Cc1ccc(C(=O)Nc2ccc(Cl)cc2)o1`, the activation is 3.6% (inactive).

As to `Cc1ccc(S(=O)(=O)c2cc3c(=O)n4cccc(C)c4nc3n(CCc3ccccc3)c2=N)cc1C`, the activation is 0.37% (inactive).

For the compound `COC(=O)[C@]1(C#N)CC(=O)N(CC2CCCCC2)[C@@H]1c1ccccc1`, the activation is -0.2% (inactive).

Take `COC(=O)[C@H](C(C)C)N1CCc2nnn(Cc3ccc(C)cc3)c2-c2ccccc2S1(=O)=O`: the activation is -0.1% (inactive).

As for `CC[C@@H](CCC(=O)N(c1ccccc1)c1ccccc1)C1CC1`, the activation is 0.23% (inactive).

Take `O=S1(=O)c2c(NCc3ccco3)cccc2Oc2ccccc2CN1Cc1cn(Cc2cccc(C(F)(F)F)c2)nn1`: the activation was -9.73% (inactive).

As for `Cc1cc(NS(=O)(=O)c2ccc(NC(=O)CSc3nnc(-c4ccc(C(C)(C)C)cc4)n3Cc3ccco3)cc2)nc(C)n1`, the activation is 0.49% (inactive).

On to `Nc1[nH]c(/C=C2/CCCCC2n2[nH]c(=O)n(-c3ccccc3)c2=O)c(Cc2ccccc2)[n+]1Cc1ccccc1` (stereo unspecified), for which the activation was -0.08% (inactive).

In the case of `CN(CCc1ccccn1)C1CCCN(S(=O)(=O)c2ccccc2Cl)C1` (stereo unspecified), the activation was 0% (inactive).

For `C[C@@H](NC(=O)c1ccccc1OCC(=O)Nc1ccc(I)cc1)C(=O)N(C)Cc1ccccc1`, the activation was -0.35% (inactive).

Take `Cc1cccc(NC(=O)/C=C/c2ccc3c(c2)OCO3)n1`: the activation was 6.43% (inactive).

With `COc1ccc(Cn2cc(CN3[C@@H](CC(C)C)COc4cc(Br)ccc4S3(=O)=O)nn2)cc1`, the activation is 0.02% (inactive).

In the case of `Cc1cc([N+](=O)[O-])nn1Cc1ccc(F)cc1`, the activation is 0.68% (inactive).

Turning to `CCCN(CC(=O)NC(=O)NC1CCCCC1)CC(=O)Nc1cc(Cl)ccc1Cl`, the activation was 24.4% (active).

With `Cc1cc(C(=O)OCC(=O)Nc2nccs2)c2ccccc2n1`, the activation was -2.12% (inactive).

As for `C[C@@H]1COc2cccc(N3CCCC3)c2S(=O)(=O)N1C`, the activation was 0.38% (inactive).

On to `CN1CCCc2cc(C#N)c(=O)[nH]c21`, for which the activation was 60% (active).

`Cc1nc2ccccc2nc1CC(O)(c1ccccc1)c1ccccc1`: the activation is -0.46% (inactive).

With `Cc1ccc2cc(C#N)c(NCCNC(=S)NCCCN3CCOCC3)nc2c1`, the activation is 1.07% (inactive).

For `COc1ccccc1C(=O)Nc1cccc(C(=O)N2CCOCC2)c1`, the activation was 0.2% (inactive).

For the compound `Cc1cccn2c(=O)c3cc(C#N)c(=NC(=O)c4cccnc4)n(CC4CCCO4)c3nc12` (stereo unspecified), the activation is 17.3% (active).

For the compound `COCc1c(N)c(C)nc(Cl)c1C#N`, the activation is -1.78% (inactive).

Take `O=C(CN1CCC(NC(=O)NCc2ccccc2)CC1)Nc1ccc2c(c1)OCCO2`: the activation was 0.32% (inactive).

Regarding `O=C(COc1cc(Cl)c(Cl)cc1Cl)NC(=O)NC1CCCC1`, the activation is -0.16% (inactive).

On to `CC(C)CNc1cccc2c1S(=O)(=O)N(Cc1cn(Cc3ccccc3C(F)(F)F)nn1)Cc1ccccc1O2`, for which the activation was -7.19% (inactive).

Turning to `COc1cccc(C(=O)OCc2cc(=O)oc3c(C)c(C)ccc23)c1OC`, the activation was 0.12% (inactive).

Turning to `COc1cccc2cc(C(=O)N3CCN(C(=O)c4ccccc4)CC3)c(=O)oc12`, the activation was -0.14% (inactive).

On to `C=CCN1CN(S(=O)(=O)c2ccc(OC)cc2)c2nc3ccccc3nc21`, for which the activation was 2.35% (inactive).

Consider `COCC(=O)Nc1nnc(COc2ccccc2)s1`, for which the activation was 20.2% (active).

With `Cc1cc(C)cc(NC(=O)N2CCC(N(C)CCC(C)C)CC2)c1`, the activation was -0.07% (inactive).

In the case of `CCN(CC(=O)Nc1c(F)cccc1F)C(=O)c1ccc(-c2ccccc2)cc1`, the activation is 0.37% (inactive).

For the compound `Clc1ccc2nc(-c3ccccc3)nc(C(Cl)Cl)c2c1`, the activation is -0.5% (inactive).

Take `Cc1ccc(O)c(CCc2ccccc2)n1`: the activation is -0.18% (inactive).

Take `COc1ccc(-n2c(SCC(=O)NC3CCCC3)nnc2-c2ccncc2)cc1`: the activation is 0.32% (inactive).

For the compound `Cc1c(NC(=O)C(C)OC(=O)c2ccccc2O)c(=O)n(-c2ccccc2)n1C` (stereo unspecified), the activation is 1.12% (inactive).

`Cc1cccc(C)c1NC(=O)C(c1ccccc1)N1CC(=O)Nc2ccccc21` (stereo unspecified): the activation was 16.4% (active).

`Cc1cc(N2CCN(C)CC2)nc2ccc(NC(=S)N3CCOCC3)cc12`: the activation is 7.61% (inactive).

Regarding `CN1C(=O)c2cc(NS(C)(=O)=O)ccc2OC[C@@H]2O[C@@H](CC(=O)NCc3ccc(-c4ccccc4)cc3)CC[C@H]21`, the activation was -0.3% (inactive).

On to `Cc1cc(=O)oc2c3c(cc(OCC(=O)NCC(O)c4ccccc4)c12)OC(C)(C)CC3` (stereo unspecified), for which the activation was -10.6% (inactive).

Regarding `Cc1ccccc1N1CCN(C2CCCN(C(=O)c3cn4c(C)cccc4n3)C2)CC1` (stereo unspecified), the activation was 0.45% (inactive).

In the case of `COCC(C)OC(=O)c1c(N)n(CCCN2CCOCC2)c2nc3ccccc3nc12` (stereo unspecified), the activation is 16.3% (active).

`Cc1nc(N2CCOCC2)nc2c1CCCC2`: the activation was 0.32% (inactive).

As for `O=C(CSc1nc2ccccc2s1)NN=Cc1ccc(O)cc1O`, the activation was -0.66% (inactive).

Regarding `COc1ccc(-n2c(COc3ccc(C)cc3)nnc2SCC(=O)Nc2ccc(Oc3ccccc3)cc2)cc1`, the activation is -0.88% (inactive).

The record behind these values is PubChem BioAssay AID652039 (The Scripps Research Institute Molecular Screening Center, 2013).
